Our source for the Potency and outcome values is PubChem BioAssay (NCATS).

Where “and” joins values, the source holds several entries; their conditions need not be identical. Equal values may be shown once. Results filed as inconclusive are left out. The source holds several records for some structures; these can differ, active in one and inactive in another. Calls of active or inactive are those of the source. Unless noted, calls follow the shape of the dose curve; as a rule, active = well fitted curve in the direction sought with a large enough effect; inconclusive = small, poorly fitted or top-dose-only effect, or another doubt; inactive = no such curve, though single readings can be large; an effect the other way counts as inactive or inconclusive.

Assay [1] can be described thus: P-glycoprotein substrates identified in KB-3-1 adenocarcinoma cell line, qHTS therapeutic library screen (AID 1346986). Also: nearly all actives have a fitted effect of over 60% in size.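 Also: potency is read from the fitted curve at half-maximal effect; potency is for cytotoxicity meaning loss of cell viability.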 The procedure, abridged:
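Dose-response cytotoxicity, KB-3-1 vs P-gp-high KB-8-5-11, no colchicine in assay medium. Read: CellTiter-Glo at 72 h.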
In general terms: qHTS replaces the single test concentration by a dilution series.

Assay [2] is described as follows: P-glycoprotein substrates identified in KB-8-5-11 adenocarcinoma cell line, qHTS therapeutic library screen (AID 1346987). Also: nearly all actives have a fitted effect of over 65% in size. Also: potency is read from the fitted curve at half-maximal effect. The procedure, abridged:
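Human cervical adenocarcinoma KB-8-5-11 cells, selected in colchicine to over-express P-gp and assayed without it, were exposed for 72 h to titrated compounds. An ATP-based luminescent viability signal gave AC50.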

Assay [3] is described as follows: NS1 protein of Zika virus - qHTS assay to identify small molecule inhibitors in human HEK 293 cells (AID 1347053). Also: nearly all actives have a fitted effect of over 55% in size. Also: potency is read from the fitted curve at half-maximal effect. The procedure, abridged:
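TR-FRET signal from two anti-ZIKV NS1 antibodies quantified NS1 in HEK 293 cells 24 h after MR766 infection at MOI = 0.5; compounds were added 1 h before virus. Uninfected cells and infected cells defined the NS1 normalization range.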

Assay [4] has as its target Atrial natriuretic peptide receptor 1 (Homo sapiens) (UniProt P16066). Briefly: Natriuretic polypeptide receptor (hNpr1) antagonism - Pilot screen (AID 1347049; calls by dose curve;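 also: HEK293 cells with hNpr1 and GloSensor cGMP luciferase stimulated by 0.1 nM hNppA; agonist-evoked cGMP luminescence read 20 min after hNppA addition; series mostly up to about 58 µM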). The procedure, abridged: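 Receptor antagonism read as cGMP-dependent luminescence in hNpr1/pGS-40F HEK293 cells: pre-read after 30 min compound exposure, post-read 20 min after hNppA agonist at 0.1 nM final, all at room temperature, protected from light; A-71915 titration as control.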

In assay [5] the target is Atrial natriuretic peptide receptor 2 (Homo sapiens) (UniProt P20594). Briefly: Natriuretic polypeptide receptor (hNpr2) antagonism - Pilot subtype selectivity assay (AID 1347050; calls by dose curve). The procedure, abridged:
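Antagonist mode: compounds (LOPAC1280, seven 1:5 dilutions) added 30 min before 1 nM hNppC stimulation of hNpr2-HEK293 cGMP-sensor cells; luminescence read before and 20 min after agonist at ambient temperature.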

For assay [6], the target named is T1, Tyrosine-protein phosphatase non-receptor type substrate 1 (Homo sapiens) + Leukocyte surface antigen CD47 (Homo sapiens) (UniProt P78324+Q08722). As to the kind of experiment: CD47-SIRPalpha protein protein interaction - LANCE assay qHTS validation (AID 1347057; active = well fitted curve in the direction sought with a large enough effect in the signal ratio, with a control signal flat, not every such curve was filed as active; the % refers to the signal ratio; also: series mostly up to about 38 µM). The procedure, abridged: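 Inhibition of soluble CD47/SIRPalpha ectodomain association by titrated compounds, measured as 665/615 nm time-resolved FRET ratio after sequential 30 min room-temperature incubations.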
(In general: TR-FRET usually uses a lanthanide donor and a delayed reading to cut background.)

For assay [7], the target named is T1, Tyrosine-protein phosphatase non-receptor type substrate 1 (Homo sapiens) + Leukocyte surface antigen CD47 (Homo sapiens). Briefly: CD47-SIRPalpha protein protein interaction - HTRF assay qHTS validation (AID 1347058; active = well fitted curve in the direction sought with a large enough effect in the signal ratio, not every such curve was filed as active; the % refers to the signal ratio; also: series mostly up to about 38 µM). The procedure, abridged:
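Soluble extracellular domains (6His-CD47, Avi-tag-biotinylated SIRPalpha) in PBS pH 7.4 with 0.05% IGEPAL CA-630. Compounds were preincubated 30 min at RT with CD47 and anti-His-Eu, then SIRPalpha and SAV-XL665 were added. TR-FRET 665/615 ratio.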

Assay [8] shares this target. As to the kind of experiment: CD47-SIRPalpha protein protein interaction - Alpha assay qHTS validation (AID 1347059).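 Also: bead proximity luminescence from CD47 binding SIRPalpha after compound preincubation with SIRPalpha.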 In short, it runs like this: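 AlphaScreen signal between CD47-His (12.5 nM) and biotin-SIRPalpha (25 nM) soluble extracellular domains, bead-captured via Ni-NTA and streptavidin. Compounds, in 7-point titrations, met SIRPalpha 30 min before CD47; PBS pH 7.4 with 0.05% IGEPAL.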

Atrial natriuretic peptide receptor 2 (Homo sapiens), sequence (P20594 whole entry, looked up): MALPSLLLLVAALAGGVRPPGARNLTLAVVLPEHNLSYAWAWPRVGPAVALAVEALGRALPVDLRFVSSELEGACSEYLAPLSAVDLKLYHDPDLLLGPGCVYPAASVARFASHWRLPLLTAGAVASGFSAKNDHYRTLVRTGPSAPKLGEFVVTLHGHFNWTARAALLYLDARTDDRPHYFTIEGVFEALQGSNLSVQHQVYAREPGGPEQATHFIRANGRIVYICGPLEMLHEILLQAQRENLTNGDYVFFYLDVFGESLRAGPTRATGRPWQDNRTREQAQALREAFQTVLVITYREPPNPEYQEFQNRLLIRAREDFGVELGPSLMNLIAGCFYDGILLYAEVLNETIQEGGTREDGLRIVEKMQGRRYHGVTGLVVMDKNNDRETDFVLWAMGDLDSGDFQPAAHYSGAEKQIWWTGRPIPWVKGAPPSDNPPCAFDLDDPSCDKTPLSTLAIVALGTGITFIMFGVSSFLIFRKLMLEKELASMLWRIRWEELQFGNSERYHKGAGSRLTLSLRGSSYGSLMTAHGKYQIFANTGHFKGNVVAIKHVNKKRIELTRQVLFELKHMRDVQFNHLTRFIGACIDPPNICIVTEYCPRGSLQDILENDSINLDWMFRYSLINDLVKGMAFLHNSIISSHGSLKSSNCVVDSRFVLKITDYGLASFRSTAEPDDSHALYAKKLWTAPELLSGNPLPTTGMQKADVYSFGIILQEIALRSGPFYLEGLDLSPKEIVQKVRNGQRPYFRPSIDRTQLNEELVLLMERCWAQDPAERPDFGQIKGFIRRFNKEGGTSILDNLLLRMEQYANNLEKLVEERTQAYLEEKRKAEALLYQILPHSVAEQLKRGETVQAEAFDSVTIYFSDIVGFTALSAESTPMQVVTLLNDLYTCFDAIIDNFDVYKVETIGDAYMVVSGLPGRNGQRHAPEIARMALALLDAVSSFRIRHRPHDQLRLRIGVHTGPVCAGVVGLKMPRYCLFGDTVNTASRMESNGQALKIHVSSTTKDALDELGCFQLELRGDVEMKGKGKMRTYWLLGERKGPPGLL
T1 sequence (P78324 whole entry, looked up, the tested form may be a part): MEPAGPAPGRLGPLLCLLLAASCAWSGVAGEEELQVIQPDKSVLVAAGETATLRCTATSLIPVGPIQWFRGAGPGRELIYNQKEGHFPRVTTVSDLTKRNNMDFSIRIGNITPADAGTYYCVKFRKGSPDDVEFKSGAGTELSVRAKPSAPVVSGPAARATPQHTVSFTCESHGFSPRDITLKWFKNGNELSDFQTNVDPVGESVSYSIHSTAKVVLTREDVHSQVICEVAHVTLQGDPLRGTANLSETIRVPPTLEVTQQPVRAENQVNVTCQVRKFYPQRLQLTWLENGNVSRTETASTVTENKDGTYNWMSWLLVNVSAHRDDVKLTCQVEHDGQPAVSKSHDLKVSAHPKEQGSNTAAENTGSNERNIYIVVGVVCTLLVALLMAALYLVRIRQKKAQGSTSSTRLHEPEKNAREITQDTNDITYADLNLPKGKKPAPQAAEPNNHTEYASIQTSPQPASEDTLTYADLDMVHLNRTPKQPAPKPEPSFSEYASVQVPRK
T1 sequence (Q08722 whole entry, looked up, the tested form may be a part): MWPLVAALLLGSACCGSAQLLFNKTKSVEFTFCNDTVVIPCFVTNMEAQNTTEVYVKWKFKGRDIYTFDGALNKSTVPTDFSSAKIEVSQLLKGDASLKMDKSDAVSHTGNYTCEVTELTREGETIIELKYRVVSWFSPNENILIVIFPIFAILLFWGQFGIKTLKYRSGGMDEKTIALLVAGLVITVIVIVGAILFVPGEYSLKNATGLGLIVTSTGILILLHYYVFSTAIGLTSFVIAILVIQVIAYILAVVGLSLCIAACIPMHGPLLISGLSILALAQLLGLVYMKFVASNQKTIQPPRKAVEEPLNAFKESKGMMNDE
Atrial natriuretic peptide receptor 1 (Homo sapiens), sequence (P16066 whole entry, looked up): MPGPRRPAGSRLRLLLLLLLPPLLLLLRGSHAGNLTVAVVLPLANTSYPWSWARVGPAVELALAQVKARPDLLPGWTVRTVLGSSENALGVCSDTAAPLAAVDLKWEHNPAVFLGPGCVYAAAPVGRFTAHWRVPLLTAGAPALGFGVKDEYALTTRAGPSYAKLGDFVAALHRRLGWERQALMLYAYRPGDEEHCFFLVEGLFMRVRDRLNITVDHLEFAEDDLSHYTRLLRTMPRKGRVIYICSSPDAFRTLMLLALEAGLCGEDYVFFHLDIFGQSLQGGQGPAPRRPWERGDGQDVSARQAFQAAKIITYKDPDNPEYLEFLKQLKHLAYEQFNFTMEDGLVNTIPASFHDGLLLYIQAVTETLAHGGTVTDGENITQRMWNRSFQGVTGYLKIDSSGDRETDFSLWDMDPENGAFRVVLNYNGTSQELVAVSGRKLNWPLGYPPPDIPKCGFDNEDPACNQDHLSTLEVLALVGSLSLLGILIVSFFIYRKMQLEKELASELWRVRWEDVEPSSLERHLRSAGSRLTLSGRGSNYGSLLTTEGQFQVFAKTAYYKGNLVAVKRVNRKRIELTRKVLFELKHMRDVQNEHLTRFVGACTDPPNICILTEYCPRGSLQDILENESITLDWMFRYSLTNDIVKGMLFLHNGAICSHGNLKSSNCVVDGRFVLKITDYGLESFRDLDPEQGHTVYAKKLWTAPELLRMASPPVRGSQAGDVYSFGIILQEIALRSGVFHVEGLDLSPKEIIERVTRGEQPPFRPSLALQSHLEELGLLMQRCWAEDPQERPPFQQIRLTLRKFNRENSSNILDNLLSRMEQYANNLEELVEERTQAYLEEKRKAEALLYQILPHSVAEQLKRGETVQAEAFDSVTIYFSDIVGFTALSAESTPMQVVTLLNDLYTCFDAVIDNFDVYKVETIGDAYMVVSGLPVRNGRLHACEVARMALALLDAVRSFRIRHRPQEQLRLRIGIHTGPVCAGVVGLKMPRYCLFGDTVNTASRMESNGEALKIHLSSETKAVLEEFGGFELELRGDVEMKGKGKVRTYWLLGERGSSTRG

With `COc1ccc(-c2nc(N3CCOCC3)c3sc(CN(C)c4ncc(C(=O)NO)cn4)cc3n2)cn1`, the Potency in assay [1] was 0.164 µM (active); in assay [2], 20.9 nM (active) and 231 nM (active).

For `CCOC1OC(=O)C[C@H]1NC(=O)[C@@H]1CCCN1C(=O)[C@@H](NC(=O)c1ccc(N)c(Cl)c1)C(C)(C)C` (stereo partly specified), the Potency result in assay [1], in assay [2] and in assay [3] was “inactive” throughout.

Consider `Cc1ccc([C@@H]2O[C@H](CO)[C@@H](O)[C@H](O)[C@@H]2O)cc1Cc1ccc(-c2ccc(F)cc2)s1`, for which the Potency result in assay [1] and in assay [2] was “inactive” throughout.

With `O=C(O)CCc1nc(-c2ccccc2)c(-c2ccccc2)o1`, the Potency result in assay [1], in assay [2] and in assay [3] was “inactive” in each case. Besides, the result in assay [4], in assay [5], in assay [6], in assay [7] and in assay [8] was inactive.

As for `Nc1ncnc2ccccc12`, the Potency result in assay [1], in assay [2] and in assay [3] was “inactive” in each case.

Consider `CCOC(=O)O[C@]1(C(=O)OCCl)CC[C@@H]2[C@H]3CCC4=CC(=O)C=C[C@]4(C)[C@@H]3[C@@H](O)C[C@@]21C`, for which the Potency result in assay [1], in assay [2] and in assay [3] was “inactive” in each case.

With `O=C(O)c1ccccc1C(=O)Nc1ccc(-c2ccccc2)cc1`, the Potency entry in assay [1], in assay [2] and in assay [3] was “inactive” in each case.

As to `CC[C@@H]1C=C(C)C[C@H](C)C[C@H](OC)[C@H]2O[C@@](O)(C(=O)C(=O)N3CCCC[C@@H]3C(=O)O[C@H](C(C)=C[C@@H]3CC[C@H](Cl)[C@H](OC)C3)[C@H](C)[C@@H](O)CC1=O)[C@H](C)C[C@H]2OC`, the Potency result in assay [1] and in assay [2] was “inactive” each time. Moreover, the Potency in assay [3] was 23.5 µM (active).

`CC(C)(C)Cn1c(N)nc2ccc(-c3[nH]c(C(C)(C)C)nc3-c3ccc(F)cc3)nc21`: the Potency in assay [2] was 20.9 µM (active) and 23.1 µM (active).

For the compound `O=C(NCc1ccccc1)c1csc(Nc2ccncn2)n1`, in assay [2], the Potency result was “inactive”.

Regarding `NCCS`, the Potency result in assay [2] and in assay [3] was “inactive” each time. The compound was called inactive in assay [4], in assay [5], in assay [6], in assay [7] and in assay [8].

As to `COc1ccc2cc(-c3nc(-c4ccc(S(C)=O)cc4)[nH]c3-c3ccncc3)ccc2c1` (stereo unspecified), the Potency entry in assay [2] was “inactive”.

For the compound `O=C(NCc1ccncc1)C12C[C@H]3C[C@@H](C1)CC(c1ccc(Cl)cc1)(C3)C2`, the Potency entry in assay [2] was “inactive”.

For `Cc1cc(OCCCc2c(C(=O)O)n(Cc3cccnc3)c3c(-c4c(COc5ccc(N6CCN([S+](C)(=O)[O-])CC6)cc5)nn(C)c4C)cccc23)cc(C)c1Cl`, the Potency entry in assay [2] is “inactive”.

Take `COC(=O)N[C@H](C(=O)N1CCC[C@@H]1c1ncc(-c2ccc(-c3ccc(-c4cnc([C@@H]5CCCN5C(=O)[C@@H](NC(=O)OC)C(C)C)[nH]4)cc3)cc2)[nH]1)C(C)C`: the Potency entry in assay [2] was “inactive”.

Turning to `COc1cc(Nc2ncc(F)c(Nc3ccc4c(n3)NC(=O)C(C)(C)O4)n2)cc(OC)c1OC`, the Potency in assay [2] was 2.59 µM (active) and 18.4 µM (active) and inactive.

In the case of `COc1ccc(Cc2ccc(NC(N)=O)cc2)cc1-c1cccc(Cl)c1`, the Potency result in assay [2] is “inactive”.

With `COCCOc1nc(-c2ccc(Cl)c(Cl)c2)n(-c2ccc(NC(=O)CCl)cc2)n1`, the Potency entry in assay [2] is “inactive and 14.6 µM (active)”.

In the case of `COc1cc2c(cc1OC)CN(CCc1ccc(NC(=O)c3cc(OC)c(OC)cc3NC(=O)c3cnc4ccccc4c3)cc1)CC2`, the Potency entry in assay [1], in assay [2] and in assay [3] was “inactive” each time.

Regarding `CCCCCCCCCCCC1=C(O)C(=O)C=C(O)C1=O`, the Potency entry in assay [1], in assay [2] and in assay [3] was “inactive” throughout.

With `Cc1cccc(C)c1OCC(C)N` (stereo unspecified), the Potency result in assay [2] and in assay [3] was “inactive” each time. Moreover, the compound was classed as inactive in assay [4] and in assay [5].

For `CCCCC1C(=O)N(c2ccccc2)N(c2ccccc2)C1=O`, the Potency entry in assay [2] and in assay [3] was “inactive” in each case. The compound was classed as inactive in assay [4] and in assay [5].

In the case of `COC(=O)[C@@H]1[C@H]2C[C@H]3c4[nH]c5ccccc5c4CCN3C[C@@H]2CC[C@@H]1O`, the Potency entry in assay [2] and in assay [3] was “inactive” each time. The call in assay [4] and in assay [5] was inactive.

Consider `CCn1cc(C(=O)O)c(=O)c2ccc(C)nc21`, for which the Potency result in assay [2] and in assay [3] was “inactive” each time. Further, the result in assay [4], in assay [5], in assay [6], in assay [7] and in assay [8] was inactive.

With `CC[C@]1(O)C[C@@H]2CN(CCc3c([nH]c4ccccc34)[C@@](C(=O)OC)(c3cc4c(cc3OC)N(C=O)[C@@H]3C45CCN4CC=C[C@](CC)([C@H]45)[C@@H](OC(C)=O)[C@]3(O)C(=O)OC)C2)C1` (stereo partly specified), the Potency result in assay [2] is “inactive”.

On to `COCCCCC(=NOCCN)c1ccc(C(F)(F)F)cc1`, for which the Potency in assay [2] is 20.9 µM (active).

With `CO[C@H]1C[C@@H]2CC[C@@H](C)[C@@](O)(O2)C(=O)C(=O)N2CCCC[C@@H]2C(=O)O[C@H]([C@H](C)C[C@@H]2CC[C@H](OCCO)[C@H](OC)C2)CC(=O)[C@H](C)C=C(C)[C@@H](O)[C@@H](OC)C(=O)[C@H](C)C[C@H](C)C=CC=CC=C1C`, in assay [2], the Potency was 3.32 µM (active).
